# Active and inactive are the calls of the source. Rule for the calls: active = hit-call score of the fitted dose curve at least 0.9, where 1 is the maximum; inactive = score below 0.9.
# Read-out: Lipase C (LIPC), LIPC (gene 3990)
# Experiment: LTEA_HepaRG_LIPC: Life Technologies and Expression Analysis (LTEA) Assay for Lipase C (LIPC) using HepaRG (AID 2283514)
# Settings: mRNA level, 48 h; actives raise or lower the signal
# Procedure: LTEA_HepaRG is a cell based, multiplexed-readout assay that uses HepaRG, a human liver cell line, with measurements taken at 48 hours after chemical dosing on a 96-well plate.LTEA_HepaRG_LIPC is one of 102 assay component(s) measured in the LTEA HepaRG cell culture assay. It is a marker of Steatosis.Data from the assay component LTEA_HepaRG_LIPC was analyzed into 1 endpoint. This assay endpoint, LTEA_HepaRG_LIPC, was analyzed with bidirectional fitting relative to DMSO as the negative control and baseline of activity. Using a type of inducible reporter, measures of mRNA induction for gain or loss-of-signal activity can be used to understand regulation of transcription factor activity. To generalize the intended target to other relatable targets, this assay endpoint is annotated to the esterase intended target family, where the subfamily is lipase.
# A total of 1060 chemcials from the ToxCast library were tested in eight-point concentration-response experiments. Cell culture and cytotoxicity assays were conducted at Thermo Fisher Scientific's Custom Services facility (Madison, WI). A single lot of human HepaRG cells (Thermo Fisher Scientific, Frederick, MD) was used for the cell culture experiments. 96-well format collagen type I coated plates of human HepaRG cells were prepared using established methods. Briefly, cryopreserved HepaRG cells were thawed, plated at a density of approximately 100,000 cells/well in HepaRG Thaw, Plate, and General Purpose media (HPRG770, Thermo Fisher Scientific), and incubated for 48 hours. 0.5% DMSO was selected as vehicle control to balance the requisite need of DMSO in HepaRG cultures to maintain differentiation (for example, baseline metabolism, proportions of hepatocytes vs. cholangiocytes), while enabling further hepatic receptor pathway activation (for example, PXR and CAR) in response to chemical exposure. 48 hours after plating, the culture medium was replaced with HepaRG Serum-Free Incudtion Media. Cells were exposed to each test chemical in duplicate and maintained in CO2 incubators for another 48 hours. Chemical plates were thawed to room temperature and 200x concentrations of treatment groups were prepared. 8-point conentration-reponse curves were made with the highest exposure at 100 uM, followed by half-log dilutions, all in 0.5% DMSO. Each test plate contained variouse controls, induction positive controls (1mM phenobarbital), cytotoxicity positive controls ([…] aflatoxin B1), vehicle controls (0.5% DMSO), and total lysis controls (0.5% DMSO). Cell morphology images were taken using an Essen IncuCyte FLR automated microscope, with six 96-well plates imaged in about 24 minutes. Images were captured and exported and JPEG files. Spent culture media was transfered to black-well plates for the LDH assay, and remaining media was sorted at -80 C for later use. Cells were treated with RLT buffer and frozen until shipped for gene expression analysis. Total RNA was isolated from the cell suspension in 75 uL of Buffer RLT (Qiagen, Germantown, MD 20874) by Quintiles/Expression Analysis (Durham, NC) using a custom isolation procedure. Total RNA from each plate well was transferred to a preamplification plate. Fluidigm's 96.96 Dynamic ArrayTM (Fluidigm, Amsterdam, the Netherlands) technology was used for gene expression analyses by quantitative reverse transcription polymerase chain reaction (qRT-PCR, performed by Quintiles/Expression Analysis, Durham, NC)89. Standard TaqManTM Assays (Applied Biosystems/ThermoFisher Scientific, Foster City, CA) were used to assess the expression of 93 genes selected based on their selectivity and sensitivity to important hepatic receptors known to be modulated by environmental chemicals; importance in human hepatocyte functionality; and hepatotoxicity. […]
SMILES,outcome,AC50
COS(C)(=O)=O,inactive,–
NC(=O)NN=Cc1ccc([N+](=O)[O-])o1,–,0.233 µM (active)
CC(C)CCCCCCOC(=O)C1CCCCC1C(=O)OCCCCCCC(C)C (stereo not given),inactive,–
CCCCC(CC)C(=O)OCCOCCOCCOC(=O)C(CC)CCCC (stereo not given),inactive,–
NNC(=O)c1ccncc1,inactive,–
O=S(=O)(O)c1ccc(N=Nc2c(O)ccc3cc(S(=O)(=O)O)ccc23)cc1,inactive,–
CC(C)C(=O)Nc1ccc([N+](=O)[O-])c(C(F)(F)F)c1,–,55.5 µM (active)
NC(=O)N(O)[C@@H]1COc2cc(OCc3ccccc3)ccc21,inactive,–
Cc1ccc(S(=O)(=O)NC(=O)NN2CCCCCC2)cc1,inactive,–
c1ccc2ncccc2c1,inactive,–
C=CCc1cc(S(=O)(=O)c2ccc(O)c(CC=C)c2)ccc1O,–,84.9 µM (active)
CCCCOC(=O)c1ccccc1,inactive,–
NC(=O)N1c2ccccc2C=Cc2ccccc21,inactive,–
CCCc1ccccc1,inactive,–
O=S1(=O)CCCO1,inactive,–
OCCOCCOCCO,inactive,–
CC(C)c1nnc2ccc(-c3ocnc3-c3cc(F)ccc3F)cn12,–,83.4 µM (active)
CC[C@H](C)C(=O)O[C@H]1C[C@H](O)C=C2C=C[C@H](C)[C@H](CC[C@@H](O)C[C@@H](O)CC(=O)O)[C@H]21,inactive,–
CCCC(CCC)C(=O)O,inactive,–
CCCCCCCCCCCCCCCCOS(=O)(=O)O,inactive,–

SMILES,outcome,AC50
CCOc1ccc2[nH]cc(C(=O)NCc3ccccc3)c(=O)c2n1,inactive,–
CC(C)CC(C)O (stereo not given),inactive,–
COc1cc2c(c(OC)c1OC)-c1ccc(OC)c(=O)cc1[C@@H](NC(C)=O)CC2,–,0.301 µM (active)
CCCCCOC(C)=O,inactive,–
NC(N)=O,inactive,–
CCOC(N)=O,inactive,–
Nc1ccn([C@@H]2O[C@H](CO)[C@@H](O)[C@@H]2O)c(=O)n1,inactive,–
C[C@@H](Oc1ccc(CNC(=O)c2cccnc2Oc2ccc3c(c2)OCO3)c(F)c1)C(=O)O,inactive,–
CCCCCCCCCC,inactive,–
c1ccc2c(c1)-c1cccc3c1c-2cc1ccccc13,–,13.3 µM (active)
CCc1cccc(CC)c1N,inactive,–
Cc1nc(-c2ccccn2)ncc1C(=O)Nn1cc(C)c2cc(F)ccc21,–,50 µM (active)
O=C(O)c1cccc(C(=O)O)c1,inactive,–
OC(CCl)CCl,inactive,–
CC(=O)c1ccccc1,inactive,–
OCCNCCO,inactive,–
CC1(C)C(=O)N(Cl)C(=O)N1Cl,inactive,–
OCc1ccccc1,inactive,–
OC[C@H]1O[C@@H]2O[C@H]3[C@H](O)[C@@H](O)[C@@H](O[C@H]4[C@H](O)[C@@H](O)[C@@H](O[C@H]5[C@H](O)[C@@H](O)[C@@H](O[C@H]6[C@H](O)[C@@H](O)[C@@H](O[C@H]7[C@H](O)[C@@H](O)[C@@H](O[C@H]1[C@H](O)[C@H]2O)O[C@@H]7CO)O[C@@H]6CO)O[C@@H]5CO)O[C@@H]4CO)O[C@@H]3CO,inactive,–
O=C(O)c1ccc2c(c1)nc(C(=O)NC1CCN(C3CC3)CC1)n2Cc1cc(-c2ccc(Cl)s2)on1,inactive,–
